Test [1] can be described thus: EMT-state selective cytotoxicity in co-culture – imaging, PC-3E GFP, TEM4-18 mCherry, primary screen (AID 1345086;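 active = compounds killing one labelled cell type while sparing the other, by normalised counts and ratio limits, not self-fluorescent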;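 for all read-outs here: cells exposed to compound for 72 h before imaging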;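 for red/green cell ratio (normalised): normalised mesenchymal count divided by normalised epithelial count so high means epithelial killing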). The conditions noted are these: PC-3E GFP / TEM4-18 mCherry co-culture, imaging cell counts, at 1 µM; for red/green cell ratio (normalised): actives lie on both sides, counts scaled to control wells, 1 = unselective.
Test [2] in a line: viability loss with induced miR-34 in A549 – imaging, A549 dox-inducible miR-34, nuclei and caspase counts, primary screen (AID 1347080;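 active = compounds whose cell count with miR-34 switched on is under 0.7 times the count with it off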). The following applies: A549 miR-34 inducible, Hoechst nuclei count, 48 h.
Test [3] has as its target NAD(+) hydrolase SARM1 (Homo sapiens) (UniProt Q6SZW1). In words: blocking NAD cleavage by SARM1 SAM-TIR – cell lysate, NAD-Glo luminescence (AID 1508614;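 active = compound whose remaining NAD level is above about 45 nM, limit read from the data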;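 note: higher remaining NAD means stronger inhibition of SARM1 NADase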). The following applies: SAM-TIR HEK293T lysate NADase, at 1 µM, stronger effect = higher value.
Test [4] is described as follows: compounds altering viability of human ES cells (AID 493140; call rule not given here;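 note: cells exposed to compounds for four days before counting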). The conditions noted are these: human embryonic stem cell survival screen; stronger effect = higher value.
The nature of test [5]: P. berghei load reduction in hepatocytes – cell-based, HepG2, luciferase luminescence, HepG2 viability, primary screen (AID 624349).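 Note: 100% = mean of DMSO negative control wells on the same plate.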 The following applies: P. berghei liver stage in HepG2, luciferase luminescence, concentration not given here; parasite load remaining: stronger effect = lower value; viability: measured here: HepG2 viability without parasites.
Test [6] has as its target Mitogen-activated protein kinase 7 (Homo sapiens) (UniProt Q13164). In words: Gal4-ERK5 driven luciferase induction – cell-based, HTS, primary screen (AID 1508626;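 active = luciferase signal above three times the same-plate solvent-only control wells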;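 note: luciferase driven by Gal4-ERK5 fusion binding five Gal4 sites before minimal TATA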). The conditions noted are these: HeLa Gal4-ERK5 transactivation, 18 h, at 5 µM, stronger effect = higher value.
Test [7] is described as follows: blockers of polyQ-driven CASP3 activation – cell-based (AID 1583). The following applies: polyglutamine-induced caspase-3 activation, cell assay; stronger effect = higher value;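 tested at 10 µM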.
Test [8] in a line: yeast 75Q aggregation reduction – 75Q-TubU reporter (AID 1593). The conditions noted are these: Yeast 75Q polyglutamine aggregation reporter.
Test [9] can be described thus: restoration of touch response, mutant HTT neurons – whole organism, C. elegans mechanosensory neurons, N-terminal huntingtin (AID 1599). The conditions noted are these: C. elegans polyQ-huntingtin mechanosensory neurons, stronger effect = higher value.
Test [10] in a line: blockers of cytochrome c efflux from mitochondria – biochemical, purified mitochondria (AID 1603).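 Note: mouse liver mitochondria challenged with calcium chloride; signal normalized to the plate average as 100%.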 The conditions noted are these: stronger effect = lower value.
Test [11] in a line: polyglutamine aggregate formation blockers (AID 1604). The conditions noted are these: polyglutamine-induced protein aggregation inhibition assay; stronger effect = higher value; tested at 2.5 µM.
Test [12] can be described thus: glutamate transport activators, MN-1 cells, MN-1 cell line (AID 1612).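 Note: tested at 1 µM final; 0% = mean of DMSO vehicle wells on each plate; positive means more glutamate uptake than control and negative means less.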 The following applies: MN-1 motor neuron cells, stronger effect = higher value.
The nature of test [13]: GFP-Q80 aggregate reduction, neuronal-like cells, cell-based, NGF-treated PC12, GFPQ80 (AID 1614).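 Note: lower means fewer inclusions and 0 means no inclusions at all.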 The following applies: PC12 NGF-treated GFP-polyQ80 inclusion reduction.
A short description of test [14]: 75Q-TubH aggregate inhibition, S. cerevisiae, yeast (AID 1616). The conditions noted are these: S. cerevisiae 75Q-TubH polyglutamine aggregation suppression; stronger effect = higher value.
Where [15] appears, read: measured here: epithelial PC-3E GFP cell survival.
Where [16] appears, read: measured here: mesenchymal TEM4-18 mCherry cell survival.
Setting [17] is: stronger effect = lower value, cell number ratio, induced over uninduced.
Where [18] appears, read: measured here: relative caspase fold change +Dox/-Dox.
[19] abbreviates: measured here: total cells with miR-34 induction, stronger effect = lower value.
The mark [20] stands for this setting: measured here: total cells without miR-34 induction.

Values joined by “and” are separate entries in the source; they are usually repeats but may differ in a detail not shown here. Equal values may be shown once. For part of these data: Entries with a potency or affinity are not part of this list. Active and inactive are the calls of the source. Cut-off read from the data, not from the text of the source, unless noted: active = parasite load remaining mostly below about 12% (no sharp cut-off); inactive = mostly above about 10%.

For orientation: viability means a read-out of living cells in per cent, often relative to untreated cells. As a reminder, the inhibition is the relative decrease from the control value, in per cent.

NAD(+) hydrolase SARM1 (Homo sapiens), sequence (Q6SZW1 whole entry, looked up): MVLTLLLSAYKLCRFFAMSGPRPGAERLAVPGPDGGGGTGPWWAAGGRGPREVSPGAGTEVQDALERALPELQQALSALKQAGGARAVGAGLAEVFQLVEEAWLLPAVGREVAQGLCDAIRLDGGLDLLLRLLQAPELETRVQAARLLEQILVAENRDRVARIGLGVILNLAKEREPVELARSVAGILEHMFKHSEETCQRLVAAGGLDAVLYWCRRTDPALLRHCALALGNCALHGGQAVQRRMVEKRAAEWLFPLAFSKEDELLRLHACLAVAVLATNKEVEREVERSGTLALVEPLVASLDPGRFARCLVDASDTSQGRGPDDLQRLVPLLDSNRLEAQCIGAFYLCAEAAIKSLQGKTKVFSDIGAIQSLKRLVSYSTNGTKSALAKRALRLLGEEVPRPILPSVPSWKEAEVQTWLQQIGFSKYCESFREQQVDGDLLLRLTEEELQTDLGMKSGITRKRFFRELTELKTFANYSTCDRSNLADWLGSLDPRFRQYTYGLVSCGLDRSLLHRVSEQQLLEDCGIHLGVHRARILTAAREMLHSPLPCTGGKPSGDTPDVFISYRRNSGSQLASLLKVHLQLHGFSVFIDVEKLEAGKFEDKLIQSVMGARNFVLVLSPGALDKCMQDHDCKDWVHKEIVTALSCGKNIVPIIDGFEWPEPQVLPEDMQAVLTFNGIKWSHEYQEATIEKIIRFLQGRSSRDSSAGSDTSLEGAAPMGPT
Mitogen-activated protein kinase 7 (Homo sapiens), sequence (Q13164 whole entry, looked up, the tested form may be a part): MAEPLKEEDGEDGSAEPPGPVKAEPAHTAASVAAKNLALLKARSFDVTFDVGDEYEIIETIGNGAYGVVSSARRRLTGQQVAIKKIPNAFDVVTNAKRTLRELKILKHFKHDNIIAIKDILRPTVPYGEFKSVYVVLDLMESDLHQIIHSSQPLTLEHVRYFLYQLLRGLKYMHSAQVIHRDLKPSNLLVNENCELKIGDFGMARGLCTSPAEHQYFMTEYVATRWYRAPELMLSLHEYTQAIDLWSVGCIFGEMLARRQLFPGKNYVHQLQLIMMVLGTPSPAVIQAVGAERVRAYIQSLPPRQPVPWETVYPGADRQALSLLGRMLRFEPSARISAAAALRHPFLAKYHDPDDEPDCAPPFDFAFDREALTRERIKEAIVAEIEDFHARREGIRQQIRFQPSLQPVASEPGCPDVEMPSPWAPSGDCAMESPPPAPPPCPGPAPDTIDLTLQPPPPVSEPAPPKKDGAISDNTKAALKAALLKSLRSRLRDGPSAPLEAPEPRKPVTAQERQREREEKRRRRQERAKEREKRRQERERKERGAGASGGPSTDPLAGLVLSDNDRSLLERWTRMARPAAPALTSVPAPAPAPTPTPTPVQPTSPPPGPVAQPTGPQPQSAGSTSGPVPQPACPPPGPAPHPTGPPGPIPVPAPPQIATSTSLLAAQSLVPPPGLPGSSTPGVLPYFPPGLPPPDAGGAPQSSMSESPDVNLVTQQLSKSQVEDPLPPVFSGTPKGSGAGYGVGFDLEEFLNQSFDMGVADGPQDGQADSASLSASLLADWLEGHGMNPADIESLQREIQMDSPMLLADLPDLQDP

Regarding `CC(C)[C@H](N)C(=O)OCC(CO)OCn1cnc2c(=O)[nH]c(N)nc21` (some centres not stated), the red/green cell ratio (normalised) in test [1] was 0.79 (inactive). The figures for the normalised cell number in test [1] (setting [15]) and in test [1] (setting [16]) were 1.28 and 1.01, respectively. Further, the fold change in [2] (setting [17]) was 0.935 (inactive); in test [2] (setting [18]), 0.843. The cell count came out at 8710 in test [2] (setting [19]) and 9320 in test [2] (setting [20]). Further, in test [3], the remaining NAD is 10 nM (inactive).
Take `COc1cc(/C=C/C(=O)N2CCC=CC2=O)cc(OC)c1OC`: in test [4], the survival is 0.417 (inactive). Also, in test [5], the parasite load remaining is -9.42% (inactive) and 36.9% (inactive). For the same compound, the viability in [5] was 36.5% and 76.3%. Also, the red/green cell ratio (normalised) in test [1] was 1.8 (active). The normalised cell number in test [1] (setting [15]) was determined as 0.39; in test [1] (setting [16]), 0.7. In addition, the fold change was 0.965 (inactive) in [2] (setting [17]) and 1.26 in test [2] (setting [18]). The cell count in [2] (setting [19]) is 3400; in [2] (setting [20]), 3530. Further, in test [6], the luciferase signal is 460 AU (active).
As for `CC(C)[N+]1(C)C2CC[C@@H]1CC(OC(=O)C(CO)c1ccccc1)C2` (some centres not stated), the inhibition in test [7] turned out to be 3.73%. The score in [8] was determined as 1.48. This compound displayed a rescue above control in test [9] of -2.72. Moreover, the cytochrome c release ratio in test [10] is 0.9. The compound further gave an inhibition of aggregation in test [11] of 73%. For the same compound, in test [12], the glutamate uptake change was -1.05%. This compound also registered an inclusion score in [13] of 2. This compound registered an aggregation suppression score in test [14] of 0.901. The parasite load remaining in [5] is 88% (inactive) and 61.6% (inactive). Further, the viability in test [5] is 79% and 98.1%. In [1], the red/green cell ratio (normalised) is 0.61 (inactive). Also, the normalised cell number stood at 1.35 in test [1] (setting [15]) and 0.82 in [1] (setting [16]). Moreover, the fold change in test [2] (setting [17]) was 0.876 (inactive); in [2] (setting [18]) it was 1.18. In addition, the cell count was 10700 in test [2] (setting [19]) and 12200 in test [2] (setting [20]).
On to `CO[C@@H]1[C@@H](O[C@@H]2O[C@H](C)[C@@H](O[C@H]3C[C@@](C)(O)[C@H](O)[C@H](C)O3)[C@H](N(C)C)[C@H]2O)[C@@H](CC=O)C[C@@H](C)[C@@H](O[C@H]2CC[C@H](N(C)C)[C@@H](C)O2)/C=C/C=C/C[C@H](C)OC(=O)C[C@H]1O`, for which, in test [7], the inhibition came out at 7.63%. In addition, the score in test [8] is 1.61. The rescue above control in test [9] is 24.9. The cytochrome c release ratio in [10] worked out at 1.41. For the same compound, the inhibition of aggregation in [11] turned out to be 50.8%. Besides, in test [12], the glutamate uptake change was -5.09%. The compound further registered an inclusion score in test [13] of 2. In test [14], the aggregation suppression score was 1.01. Moreover, the parasite load remaining in test [5] is 143% (inactive) and 69.7% (inactive). Besides, the viability in test [5] was 83.9% and 197%. In [1], the red/green cell ratio (normalised) was 0.86 (inactive). Moreover, the normalised cell number was 1.23 in test [1] (setting [15]) and 1.05 in test [1] (setting [16]). Besides, the fold change was 0.795 (inactive) in [2] (setting [17]) and 4.68 in test [2] (setting [18]). The figures for the cell count in test [2] (setting [19]) and in test [2] (setting [20]) were 10300 and 12900, respectively.
As to `CN[C@@H]1C(OC2[C@H](O[C@H]3[C@H](O)[C@@H](O)[C@H](N=C(N)N)[C@@H](O)[C@@H]3N=C(N)N)OC(C)[C@]2(O)CO)OC(CO)C(O)C1O` (some centres not stated), in test [7], the inhibition was -7.45%. Further, in test [8], the score was found to be 1.24. In test [9], the rescue above control is 1.04. In test [10], the cytochrome c release ratio came out at 0.93. This compound also came in with an inhibition of aggregation in [11] of 82.2%. Further, the glutamate uptake change in test [12] is -1.61%. Further, the inclusion score in [13] worked out at 2. In test [14], the aggregation suppression score was 1.17. The parasite load remaining in [5] is 87.5% (inactive) and 63.1% (inactive). Also, the viability in test [5] is 69.8% and 93.3%. Besides, in test [1], the red/green cell ratio (normalised) was 1.34 (inactive). In addition, the normalised cell number was determined as 1.05 in test [1] (setting [15]) and 1.41 in test [1] (setting [16]). The fold change in test [2] (setting [17]) was 0.819 (inactive); in [2] (setting [18]), 1.34. Moreover, the cell count is 10800 in test [2] (setting [19]) and 13200 in test [2] (setting [20]).
Turning to `NCC[C@@H](O)C(=O)N[C@@H]1C[C@H](N)[C@@H](O[C@H]2O[C@H](CN)[C@@H](O)[C@H](O)[C@H]2O)[C@H](O)[C@H]1O[C@H]1O[C@H](CO)[C@@H](O)[C@H](N)C1O` (some centres not stated), in [7], the inhibition was -41.9%. Also, the score in test [8] was found to be 1.11. In addition, the rescue above control in test [9] is -4.05. Also, the cytochrome c release ratio in test [10] came out at 0.95. Besides, the inhibition of aggregation in test [11] was 36.6%. Besides, the glutamate uptake change in test [12] was found to be 9.38%. The compound further had an inclusion score in [13] of 2. Further, the aggregation suppression score in test [14] came out at 1.24. Moreover, in test [5], the parasite load remaining is 115% (inactive) and 70.5% (inactive). For the same compound, the viability in [5] was 74.2% and 95.8%. Moreover, the red/green cell ratio (normalised) in test [1] was 1 (inactive). The normalised cell number in test [1] (setting [15]) and in test [1] (setting [16]) was 1.2 in each case. Moreover, the fold change in test [2] (setting [17]) is 0.885 (inactive); in [2] (setting [18]), 0.583. Also, the cell count amounted to 10600 in test [2] (setting [19]) and 11900 in [2] (setting [20]).

The record behind these values is PubChem BioAssay.
